# Source: PubChem (National Center for Advancing Translational Sciences (NCATS))
# Hits are enriched below; roughly 7.2% of the tested compounds scored in any of these assays.
# MARV entry inh = inhibitors of Marburg virus binding or cell entry. Marburg virus pseudotyped entry inhibition, cell reporter. Potency, µM (top dose mostly 37.8 µM), for inactives: at the highest dose activity change, negative = inhibition, hits mostly inhibitors. 300,000 tested, 1.8% active. AID 540276; calls by dose curve; tested in HEK293 cells
# FMDV inh = antivirals against foot and mouth disease virus | FMDV antiviral cell-based qHTS | Potency, µM (series often up to 57.9 µM), without a hit: top-dose activity change, negative = inhibition, actives largely listed as inhibitors | 410,000 tested, 1.2% active; calls by dose curve; tested in HEK293T cells; further: read-out not given here; nearly all actives have a fitted effect of over 45% in size
# RE007 growth inh = less growth of the S. pombe RE007 Vpr strain; S. pombe RE007 Vpr strain, BacTiter-Glo ATP luminescence, 24 h; Potency, µM (titrated, usually from 92.2 µM), for the others: at the highest dose activity change, negative = less growth, most hits filed as inhibitors; 360,000 tested, 0.21% active; active means well fitted falling curve with a large enough effect; inconclusive means small, poorly fitted or top-dose-only effect; inactive means no such curve, though single readings can be large or run the other way; further: nearly all actives have a fitted effect of over 50% in size
#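 Fission yeast strain RE007, carrying one chromosomally integrated HIV-1 vpr copy, was seeded at OD 0.01 in PMG+AL medium with 23 nL pinned compound. After 24 h at 30 °C and 99% humidity, viability was read by BacTiter-Glo luminescence.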
# HCV inhibitor = inhibitors of hepatitis C virus infection; Huh7.5.1 HCVcc-Cre infection, luciferase reporter, 44 h; Potency, µM (series often up to 41.8 µM), for inactives: top-dose activity change, negative = inhibition, usual class: inhibitors; 340,000 tested, 3.4% active
#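 Luciferase read-out (15 sec integration) after a 15 min room-temperature substrate step quantifies HCVcc-Cre infection. Cells, 1,000 per well, had compound added 4 h post-plating, then virus at ~0.5 moi, and were cultured 44 h.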
# LASV entry inh = inhibitors of Lassa virus binding or cell entry; Lassa virus pseudotype entry inhibition, cell reporter; Potency, µM (series often up to 37.9 µM), for inactives: at the highest dose activity change, negative = inhibition, usual class: inhibitors; 300,000 tested, 1.2% active; calls by dose curve; tested in HEK293 cells; further: nearly all actives have a fitted effect of over 50% in size
# Sm TGR block = inhibitors of Schistosoma mansoni thioredoxin glutathione reductase; purified TGR, DTNB reduction, TNB absorbance 405 nm; 360,000 tested, 3% active; Q962Y6; AID 485364; Potency, µM (titrated, usually from 114 µM), for the others: at the highest dose activity change, negative = inhibition, actives largely listed as inhibitors; further: nearly all actives have a fitted effect of over 60% in size
#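 Kinetic colorimetric format: TGR-catalysed, NADPH-driven DTNB reduction monitored via TNB absorbance. Enzyme dispensed at 20 nM; compound exposure 15 min at room temperature before reaction start.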
# Active calls of the source: *; ? = inconclusive; . = not tested or not shown; [ ] = another dose, or the depositor's remark. Unless noted, the call rests on the fitted dose curve; in most records, active means well fitted curve in the direction sought with a large enough effect; inconclusive means small, poorly fitted or top-dose-only effect, or another doubt; inactive means no such curve, though single readings can be large; an effect the other way counts as inactive or inconclusive. On the % scale 0 is the no-effect control and ±100 the full control effect; potency means the concentration at half of the fitted maximal effect.
SMILES,MARV entry inh,FMDV inh,RE007 growth inh,HCV inhibitor,LASV entry inh,Sm TGR block
CCc1ccc(NC(=O)C(Cc2ccccc2)NS(=O)(=O)c2ccc3c(c2)c(=O)n(C)c(=O)n3C)cc1 (stereo unspecified),-21%[46.1 µM],3%,.,.,-7%[46.1 µM],-5%
CCOc1ccc(C(NC(=O)/C=C/c2ccco2)c2ccc(OC)c(OC)c2)cc1 (stereo unspecified),-3%,0%,-9%,13%,1%,45µM*
Nc1nc(-c2ccc(Cl)cc2)c(N=Nc2ccc(S(=O)(=O)N3CCOCC3)cc2)s1,?,?,15%,11µM*,4%,-15%
COc1ccc(-c2cn[nH]c2-c2ccc(OCc3ccccc3F)cc2O)cc1OC,.,?,14%,11µM*,.,12%
CCn1c(=O)c([N+](=O)[O-])c(Cl)c2ccccc21,?,22µM*,-12%,?,?,0.79µM*
Cc1ccc(C(=O)Oc2oc(-c3ccccc3)nc2C=Nc2ccc(N(C)C)cc2)cc1,?,-16%,-7%,-22%,-15%,?
C=CCNC(=O)/C(C#N)=C\c1cc(Cl)c(O)c(OCC)c1,22%,8%,-12%,-10%,-3%,40µM*
CCCCn1c(CNC(=O)c2ccc(OC)cc2)nnc1SCC(=O)Nc1ccccc1,-4%[46.1 µM],-5%,.,.,-29%[46.1 µM],0%
CCOC(=O)/C=C/C(=O)Nc1ccc(S(=O)(=O)Nc2nccs2)cc1,5%,0%,4%,30%,?,45µM*
COc1ccc(NC(=O)Cn2nnc(-c3ccccc3NS(=O)(=O)c3ccccc3)n2)cc1,8.9µM*,?,5%,-51%,?,-1%
COc1ccc2[nH]cc(CCNc3ncncc3-c3cccnc3)c2c1,.,-21%,.,.,.,.
Cc1cc(N=NC(=O)c2ccccc2)ccc1O,.,13%,5%,0%,.,11µM*
COc1cccc(Cn2c(CNS(=O)(=O)c3ccc4c(c3)CCCC4)nc3cccnc32)c1,.,57%,.,.,-6%[46.1 µM],-2%
CCCC(=O)N1CCN(c2nc3ccc(Br)cc3s2)CC1,.,3%,-16%,10µM*,.,-1%
CN(c1ccc(OCC(=O)Nc2nc(-c3ccccc3)cs2)cc1)S(=O)(=O)c1ccc(F)cc1,?,?,17%,10µM*,-24%,-4%
O=c1[nH]cnc2c1cnn2Cc1ccccc1Cl,.,0%,8%,8%,.,-3%
Cc1ccccc1C(=O)N1CCN(c2ncnc3c2cnn3-c2ccccc2)CC1,?,20µM*,-16%,7.9µM*,-15%,-1%
Cn1cc(C=O)c2ccccc21,.,6%,-17%,3%,.,19%
CN(C)CCCN1c2ccccc2Sc2ccc(C(F)(F)F)cc21,6.3µM*,-14%,-2%,?,21µM*,3%
Cc1cc(C(=O)COc2ccccc2C(N)=O)c(C)n1CC1CCCO1 (stereo unspecified),?,28µM*,0%,1.8µM*,-13%,7%
Cc1csc(NC(=O)c2ccc(N3CCCC3=O)cc2)n1,1.6µM*,-78%,-16%,-19%,?,1%
O=C(COC(=O)CCc1ccc(S(=O)(=O)N2CCOCC2)cc1)Nc1ccccc1[N+](=O)[O-],0%,-11%,?,33%,?,.
Cc1ccc(CSc2nc(-c3ccccc3C)nc3c2Cc2c(CO)cnc(C)c2O3)cc1,.,-18%,.,.,6%[46.1 µM],-7%
COc1cccc(NC(=O)Cn2c(=O)c3cccn3c3ccc(F)cc32)c1,.,0%,.,.,-1%[46.1 µM],-4%
CCC(C(=O)NCCc1cc(OC)ccc1OC)n1nc(C)c2sc3ccccc3c2c1=O (stereo unspecified),4%[46.1 µM],-19%,.,.,1%[46.1 µM],1%
Cc1ccc(CNc2ccc(-c3nc(-c4ccccn4)no3)cc2[N+](=O)[O-])cc1,-8%[46.1 µM],25%,.,.,3%[46.1 µM],20%
